Unmarked numbers belong to inactive results.
These compounds were tested on Schistosoma mansoni schistosomula (NMRI) (assay: phenotypic severity score (0-4); higher = more antischistosomal effect, active = 2 or more). Conditions: 72 h; 10 µM.
For O=C1O[C@@H](CO)CN1c1cc(F)c(C2=CCN(Cc3ccccc3)CC2)c(F)c1, the phenotypic severity score was 2 (active). CCc1nn(C)c(C(=O)NCc2ccc(Oc3ccc(C)cc3)cc2)c1Cl was tested, and the phenotypic severity score was 2 (active). For CC(C)(C)C(O)C(Oc1ccc(-c2ccccc2)cc1)n1cncn1 (centres undefined), the phenotypic severity score was 0. Cc1nn(Cc2ccccc2)c(Cl)c1C(=O)NC1CCCCCC1 was tested, and the phenotypic severity score was 0. CO[C@@H]1CN(c2ccc(C#CC3(O)CN4CCC3CC4)c(Cc3ccccc3)n2)C[C@H]1O (some centres undefined) showed a phenotypic severity score of 0. Cc1cc(C2=NOC(c3cc(Cl)c(F)c(Cl)c3)(C(F)(F)F)C2)ccc1C(=O)NCc1ccc2c(c1)C(C)(C)OB2O (centres undefined) showed a phenotypic severity score of 0. With O=C1O[C@@H](COc2ccon2)CN1c1cc(F)c(C2=CCN(Cc3ccccc3)CC2)c(F)c1 the phenotypic severity score was 0. With CC1COC(Cn2cncn2)(c2ccc(Oc3ccc(Cl)cc3)cc2Cl)O1 (centres undefined) the phenotypic severity score was 2 (active). In the case of CC1(C)OB(O)c2ccc(C3=NOC(c4cc(Cl)c(F)c(Cl)c4)(C(F)(F)F)C3)cc21 (centres undefined), the phenotypic severity score is reported as 1. For Nc1c2c(nc3sc4c(c13)CCCC4)CCCC2, the phenotypic severity score was 4 (active). Work on CO/C=C(/C(=O)OC)c1ccccc1Oc1cc(Oc2ccccc2C#N)ncn1 yielded a phenotypic severity score of 0. With Cc1nn(C)c(C)c1NS(=O)(=O)c1c(Cl)cc(-c2ccnc(N3CCNCC3)c2)cc1Cl the phenotypic severity score was 0. CO/N=C(\C(=O)OC)c1ccccc1CO/N=C(\C)c1cccc(C(F)(F)F)c1 was tested, and the phenotypic severity score was 0. Work on Cc1cccc(C(=O)Nc2ccnc(N(C)C3CCN(CC(C)C)CC3)c2)c1 yielded a phenotypic severity score of 0.

Reference: the supplement of paper PMC6805474
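Also: visual microscopic scoring of shape, motility and density changes versus 0.5% DMSO solvent controls, one point per descriptor, degeneracy or death scored 4, mean of duplicate wells.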
